HP1b chromo inh: blocks HP1-beta chromodomain binding to methylated histone tails | AID 540317 | Potency, µM (series often up to 114 µM), for the others: top-dose activity change, negative = inhibition, most hits filed as inhibitors | AlphaScreen HP1-beta / biotin-H3K9me3 peptide binding | 0.56% of 390,000 active; note: potency is the fitted concentration of half-maximal effect; nearly all actives have a fitted effect of over 70% in size
Target sequence (P83916 whole entry, looked up): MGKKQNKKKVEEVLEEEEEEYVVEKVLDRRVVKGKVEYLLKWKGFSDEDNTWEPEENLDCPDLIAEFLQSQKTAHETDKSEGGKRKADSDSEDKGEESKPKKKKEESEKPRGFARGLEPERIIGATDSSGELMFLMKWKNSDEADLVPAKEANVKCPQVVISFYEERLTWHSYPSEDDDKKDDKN
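Compound inhibition of the preformed complex between 50 nM HP1-beta and 50 nM biotinylated H3K9me3 peptide was read by AlphaScreen. Buffer was PBS pH 7.4 with 0.01% Tween-20. Incubations ran 30 min at room temperature, with 10 ug/mL donor/acceptor beads.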
G9a inh: blocks human histone lysine methyltransferase G9a. Q96KQ7. G9a H3K9 monomethylation, AlphaScreen, 2 h. Potency, µM (top dose mostly 102 µM), without a hit: top-dose activity, negative = inhibition, hits mostly inhibitors. 8.8% of 350,000 active. AID 504332; note: potency is the fitted concentration of half-maximal effect; % is set by controls: 0 for no effect and ±100 for the full control effect; nearly all actives have a fitted effect of over 75% in size
Target sequence (Q96KQ7 913-1193 limits assumed): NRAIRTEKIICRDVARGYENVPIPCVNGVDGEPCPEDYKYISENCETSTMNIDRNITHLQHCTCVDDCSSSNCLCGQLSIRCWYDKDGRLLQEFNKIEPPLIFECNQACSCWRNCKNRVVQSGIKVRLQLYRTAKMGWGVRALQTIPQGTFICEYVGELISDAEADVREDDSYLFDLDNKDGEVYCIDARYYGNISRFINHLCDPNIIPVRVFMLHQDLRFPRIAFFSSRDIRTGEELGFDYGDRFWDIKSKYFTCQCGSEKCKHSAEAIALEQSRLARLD
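AlphaScreen detection with an anti-monomethyl H3K9 antibody quantified product after a 2 h room-temperature reaction containing 500 nM biotinylated H3K9 peptide, 20 µM SAM and 20 nM enzyme, which had been preincubated 15 min with compound.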
CtBP-E1A inh: inhibitors of CtBP/E1A interaction. AlphaScreen GST-E1A/His-CtBP binding, 1536-well; active compounds read low. activity change, % (test concentration not listed). 0.49% of 340,000 active. AID 651724; in the data active = activity change below about -65%; inconclusive = mostly about -30% to -63%; note: % is set by controls: 0 for no effect and ±100 for the full control effect
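In 5 uL wells, 23 nL compound meets equimolar GST-E1A and His-CtBP (5X stock 125 nM each) for 2 h, 37 °C. Beads (5X, 50 ug/mL) then 1 h, 37 °C, dark.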
Six1-Eya2 blk: blocks human Six1 binding to Eya2. AlphaScreen GST-Six1/His-Eya2 binding, biochemical; active compounds read low. activity change, % (test concentration not listed). 0.56% of 360,000 active; in the data active = activity change below about -65%; inconclusive = mostly about -30% to -63%; note: % is set by controls: 0 for no effect and ±100 for the full control effect
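Homogeneous AlphaScreen proximity assay pairing GST-Six1 with His-tagged Eya2 (added as 5X mix: 250 nM and 500 nM) in 50 mM Tris pH 8.0, 300 mM NaCl, 1 mM TCEP. Glutathione donor and nickel acceptor beads; 1 h, 37 °C, dark.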
JMJD2A Tudor: inhibitors of human JMJD2A Tudor domain. O75164. AlphaScreen JMJD2A-Tudor / H3K4me3 peptide binding. Potency, µM (highest dose often 114 µM), for inactives: at the highest dose activity change, negative = inhibition, usual class: inhibitors. 4.4% of 390,000 active; note: potency is the fitted concentration of half-maximal effect; % is set by controls: 0 for no effect and ±100 for the full control effect; nearly all actives have a fitted effect of over 50% in size
BAZ2B block: BAZ2B (human) inhibition. Q9UIF8. AlphaScreen BAZ2B-H3K14Ac peptide displacement. Potency, µM (doses to about 114 µM), without a hit: at the highest dose activity change, negative = inhibition, hits mostly inhibitors. 4.4% of 360,000 active. AID 504333; note: potency is the fitted concentration of half-maximal effect; % is set by controls: 0 for no effect and ±100 for the full control effect; nearly all actives have a fitted effect of over 60% in size
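BAZ2B (50 nM) with biotin-H3(5-23)K14Ac peptide (50 nM) in PBS pH 7.4, 0.01% Tween-20, preformed 30 min, then compound 30 min at room temperature; top concentration 110uM. AlphaScreen streptavidin donor/nickel chelate acceptor beads (10 ug/mL final), 20 min dark, signal read.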
The depositor's hits bear a star; [ ] = remark or other dose. Hits are enriched below; roughly 10% of the tested compounds scored in any of these assays. Unless noted, calls come from the whole dose curve; as a rule, active = well fitted inhibition curve with a large enough effect; inconclusive = small, poorly fitted or top-dose-only effect; inactive = no such curve, though single readings can be large or run the other way.

What do the screens show for `CO[C@H]1C=CO[C@@]2(C)Oc3c(C)c(O)c4c(O)c(c5c(c4c3C2=O)NC2(CCN(CC(C)C)CC2)N=5)=NC(=O)C(C)=CC=C[C@H](C)[C@H](O)[C@@H](C)[C@@H](O)[C@@H](C)[C@H](OC(C)=O)[C@@H]1C`?
G9a inh: inconclusive; BAZ2B block: 40µM*

How did NC(=O)c1ccc(NC(=O)CNCc2ccccc2Cl)cc1 do in these assays?
HP1b chromo inh: 37%; G9a inh: -36%; CtBP-E1A inh: -8; Six1-Eya2 blk: -10; JMJD2A Tudor: 4%; BAZ2B block: -1%

Results for O=C(O)c1ccc(N/N=C/c2ccnc3ccccc23)cc1 ?
HP1b chromo inh: 59%; G9a inh: inconclusive; CtBP-E1A inh: inconclusive; Six1-Eya2 blk: -20; JMJD2A Tudor: -23%; BAZ2B block: -35%

Results for S=c1nc[nH]c2nc[nH]c12 ?
HP1b chromo inh: -7%; G9a inh: inconclusive; CtBP-E1A inh: -3; Six1-Eya2 blk: -3; JMJD2A Tudor: 4µM*; BAZ2B block: 35µM*

How did O=C(N/N=C/c1ccoc1)c1ccccc1 do in these assays?
HP1b chromo inh: 2%; G9a inh: -44%; CtBP-E1A inh: 3; Six1-Eya2 blk: -6; JMJD2A Tudor: -26%; BAZ2B block: 56µM*

How did Cc1cccc(N=N/C(=C\O)C(=O)c2cccs2)c1 do in these assays?
HP1b chromo inh: inconclusive; G9a inh: 28µM*; CtBP-E1A inh: -14; Six1-Eya2 blk: -20; JMJD2A Tudor: 25µM*; BAZ2B block: 11µM*

What do the screens show for `OC(COC1CCCCC1)CN1CCCCC1` (stereo not given)?
HP1b chromo inh: -20%; G9a inh: 7.9µM*; CtBP-E1A inh: -2; Six1-Eya2 blk: 4; JMJD2A Tudor: 79µM*; BAZ2B block: 56µM*

What do the screens show for `Cc1noc2nc(C(=O)O)nc(N3CCCCC3)c12`?
HP1b chromo inh: 7%; G9a inh: 13µM*; JMJD2A Tudor: 40µM*; BAZ2B block: inconclusive

How did CCS(=O)(=O)c1ncc(Cl)c(C(=O)Nc2c(C(=O)Nc3cccc(C)c3)oc3ccccc23)n1 do in these assays?
HP1b chromo inh: 25%; G9a inh: inconclusive; JMJD2A Tudor: -1%; BAZ2B block: 0%

What do the screens show for `CCC1=C(c2ccc(C)cc2)S(=O)(=O)N=C1N1CCC(C(=O)Nc2ccccc2C(=O)OC)CC1`?
HP1b chromo inh: inconclusive; G9a inh: 9%[59 µM]; JMJD2A Tudor: -28%; BAZ2B block: -14%

How did CC1CCCN(S(=O)(=O)c2ccc(C(=O)Nc3nnc(-c4ccccn4)o3)cc2)C1 (stereo not given) do in these assays?
HP1b chromo inh: 11%; G9a inh: -44%; Six1-Eya2 blk: 0; JMJD2A Tudor: -11%; BAZ2B block: inconclusive

What do the screens show for `COc1ccc2c(c1)c(=O)c(S(=O)(=O)c1ccc(C)c(C)c1)cn2CC(=O)Nc1ccccc1`?
HP1b chromo inh: 58%; G9a inh: 2%[59 µM]; JMJD2A Tudor: -5%; BAZ2B block: -3%

Results for COc1cccc(C(=O)/C=C/Nc2cc(C)ccc2O)c1 ?
HP1b chromo inh: 0%; G9a inh: inconclusive; CtBP-E1A inh: -10; Six1-Eya2 blk: -7; JMJD2A Tudor: 56µM*; BAZ2B block: inconclusive

Results for COc1ccc(Br)cc1C(=O)NC(=S)Nc1ccc(Cl)c(C(=O)O)c1 ?
HP1b chromo inh: inconclusive; G9a inh: 20µM*; CtBP-E1A inh: -18; Six1-Eya2 blk: -22; JMJD2A Tudor: -22%; BAZ2B block: -10%

Results for COc1ccc(NC(=S)NC(NC(=O)c2cccc(C)c2)C(Cl)(Cl)Cl)c([N+](=O)[O-])c1 (stereo not given) ?
HP1b chromo inh: -38%; G9a inh: inconclusive; CtBP-E1A inh: -6; Six1-Eya2 blk: -22; JMJD2A Tudor: -14%[11.4 µM]; BAZ2B block: inconclusive

How did O=C(c1cccc(Cl)c1)N(Cc1ccco1)Cc1ccccc1Cl do in these assays?
HP1b chromo inh: 42%; G9a inh: 31%[59 µM]; JMJD2A Tudor: 12%; BAZ2B block: 60%
